Data from PubChem BioAssay (NCATS).
Where “and” joins values, the source holds several entries; their conditions need not be identical. Identical values can stand only once. Records with an inconclusive call do not appear. Calls of active or inactive are those of the source. Unless noted, calls follow the shape of the dose curve; as a rule, active = well fitted curve in the direction sought with a large enough effect; inconclusive = small, poorly fitted or top-dose-only effect, or another doubt; inactive = no such curve, though single readings can be large; an effect the other way counts as inactive or inconclusive.

Tests used:
[1] = Cell Viability - LYMP2-013 (AID 970);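 also: series mostly up to about 92 µM; 0% = DMSO only and full inhibition = tetraoctylammonium bromide control; nearly all actives have a fitted effect of over 55% in size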
Method in brief: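 Human lymphoblastoid cells, 2500/well, were preincubated 5 hr at 37 C, then treated with compounds for 24 hr at 37 C in complete medium. Intracellular ATP was read by CellTiter-Glo luminescence; AC50 from Hill-equation fits of concentration-response data.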

[2] = Cell Viability - LYMP2-015 (AID 971);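 also: 0% = DMSO only and full effect = 92 µM tetraoctylammonium bromide; nearly all actives have a fitted effect of over 55% in size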
Method in brief: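 Human lymphoblastoid cells (2500/well) in complete medium were preincubated 5 hr at 37 C, then compound-treated 24 hr at 37 C. Intracellular ATP was read by CellTiter-Glo luminescence after 30 min at room temperature; AC50 came from Hill-equation concentration-response fits.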

[3] = Cell Viability - LYMP2-017 (AID 972); also: series mostly up to about 92 µM; % is scaled to controls: 0 for no effect and ±100 for the full control effect; nearly all actives have a fitted effect of over 55% in size
Method in brief: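 Human lymphoblastoid cells (2500/well) were seeded in complete medium, held 5 hr at 37 C, then exposed to compounds for 24 hr at 37 C. Intracellular ATP was read by CellTiter-Glo luminescence after 30 min at room temperature, with AC50 values from Hill-equation fits.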

[4] = Cell Viability - LYMP2-019 (AID 973);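 also: 0% = DMSO alone and full effect = 92 µM tetraoctylammonium bromide; nearly all actives have a fitted effect of over 55% in size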
Method in brief: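 Human lymphoblastoid cells were seeded at 2500 cells/well, preincubated 5 hr at 37 C, then exposed to compounds for 24 hr at 37 C in complete medium. Intracellular ATP was measured by CellTiter-Glo luminescence; AC50 from Hill fits.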

[5] = Cell Viability - LYMP2-021 (AID 974)
Method in brief: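 Human lymphoblastoid cells (2500/well) were preincubated 5 hr at 37 C, then exposed to compounds for 24 hr at 37 C in complete medium. Intracellular ATP was read by CellTiter-Glo luminescence; AC50 came from Hill-equation fits of concentration-response data.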

[6] = Cell Viability - LYMP2-023 (AID 975)
Method in brief: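 Human lymphoblastoid cells (2500/well) were preincubated 5 hr at 37 C, then exposed to compounds for 24 hr at 37 C in complete medium. Cellular ATP was read by CellTiter-Glo luminescence, and AC50 came from Hill-equation fits.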

[7] = Cell Viability - LYMP2-025 (AID 976);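 also: series mostly up to about 92 µM; plate controls were DMSO only for no effect and tetraoctylammonium bromide control for full effect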
Method in brief: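 Human lymphoblastoid LYMP2-025 cells (2500/well) were pre-incubated 5 hr at 37 C, then treated with compounds for 24 hr at 37 C in complete medium. Viability was read as intracellular ATP by CellTiter-Glo luminescence; AC50 from Hill fits.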

[8] = Cell Viability - LYMP2-002 (AID 977);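 also: series mostly up to about 92 µM; plate controls were DMSO only for no effect and 92 µM tetraoctylammonium bromide for full effect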
Method in brief: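 Luminescent ATP readout (CellTiter-Glo, 30 min room temperature) after 24 h compound exposure at 37 C of a human lymphoblastoid line, 2500 cells/well. AC50 values derived by standard Hill fitting of qHTS concentration-response data.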

[9] = Cell Viability - LYMP2-006 (AID 978); also: series mostly up to about 92 µM; % is scaled to controls: 0 for no effect and ±100 for the full control effect; nearly all actives have a fitted effect of over 60% in size
Method in brief: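 Cells are seeded at 2500 per well and rested 5 hr at 37 C. Compounds are added across a concentration series for 24 hr at 37 C, after which ATP is quantified by luciferase luminescence.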

[10] = Cell Viability - LYMP2-007 (AID 979);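 also: cells exposed to compound for 24 h before reading; 0% = DMSO only and the negative end = 92 µM tetraoctylammonium bromide; nearly all actives have a fitted effect of over 60% in size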
Method in brief: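 Human lymphoblastoid cells (2500/well) were plated in complete medium, incubated 5 hr at 37 C, then exposed to compounds for 24 hr at 37 C. Intracellular ATP was read by CellTiter-Glo luminescence after 30 min at room temperature; AC50 from Hill fits.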

[11] = Cell Viability - LYMP2-008 (AID 980); also: % is scaled to controls: 0 for no effect and ±100 for the full control effect; nearly all actives have a fitted effect of over 60% in size
Method in brief: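 Human lymphoblastoid cells (2500/well) were plated, held 5 hr at 37 C, then exposed to compounds for 24 hr at 37 C in complete medium. Intracellular ATP was read by CellTiter-Glo luminescence; AC50 from Hill-fitted concentration-response.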

[12] = Cell Viability - LYMP2-010 (AID 981)
Method in brief: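 Human lymphoblastoid LYMP2-010 cells (2500/well) were preincubated 5 hr at 37 C, then exposed to compounds for 24 hr at 37 C in complete medium. Intracellular ATP was measured by CellTiter-Glo luminescence after 30 min at room temperature; AC50 from Hill-fitted concentration-response.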

[13] = Cell Viability - LYMP2-012 (AID 982)
[14] = Cell Viability - LYMP2-014 (AID 983);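 also: series mostly up to about 92 µM; plate controls were DMSO only for no effect and 92 µM tetraoctylammonium bromide for full effect; nearly all actives have a fitted effect of over 50% in size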
Method in brief: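 Human lymphoblastoid cells (2500/well) were pre-incubated 5 hr at 37 C, then exposed to compounds in complete medium for 24 hr at 37 C. Intracellular ATP was read by CellTiter-Glo luminescence after 30 min at room temperature; AC50 from Hill fits.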

[15] = Cell Viability - LYMP2-016 (AID 984)
Method in brief: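 Cells were seeded at 2500 per well and rested 5 hr before a 24 hr compound exposure at 37 C. Viability was then gauged as cellular ATP by luciferase luminescence, with AC50 values fitted to the Hill equation.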

[16] = Cell Viability - LYMP2-018 (AID 985);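 also: plate controls were DMSO only for no effect and tetraoctylammonium bromide at 92 µM for full effect; nearly all actives have a fitted effect of over 50% in size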
Method in brief: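 Human lymphoblastoid cells (2500/well) were pre-incubated 5 hr at 37 C, then exposed to compounds for 24 hr at 37 C in complete medium. Viability was read as intracellular ATP by CellTiter-Glo luminescence; AC50 values came from Hill-equation fits.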

[17] = Cell Viability - LYMP2-020 (AID 986)
Method in brief: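 Human lymphoblastoid cells, 2500/well, were pre-incubated 5 hr at 37 C, then exposed to compounds for 24 hr at 37 C in complete medium. Intracellular ATP was read by CellTiter-Glo luminescence, and AC50 was derived by Hill fitting of concentration-response data.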

[18] = Cell Viability - LYMP2-022 (AID 987)
Method in brief: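 Human lymphoblastoid cells, 2500/well, preincubated 5 hr at 37 C, then exposed to compounds over a concentration range for 24 hr at 37 C in complete medium. Viability read as intracellular ATP by CellTiter-Glo luminescence after 30 min at room temperature; AC50 from Hill fits.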

[19] = Cell Viability - LYMP2-024 (AID 988);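 also: plate controls were DMSO only for no effect and 92 µM tetraoctylammonium bromide for full effect; nearly all actives have a fitted effect of over 60% in size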
Method in brief: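 Human lymphoblastoid cells (2500/well) in complete medium were preincubated 5 hr at 37 C, then exposed to compounds for 24 hr at 37 C. Intracellular ATP was read by CellTiter-Glo luminescence; AC50 from Hill-equation fits of concentration-response data.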

[20] = Cell Viability - LYMP2-026 (AID 989); also: % is scaled to controls: 0 for no effect and ±100 for the full control effect; nearly all actives have a fitted effect of over 50% in size
Method in brief: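 Human lymphoblastoid cells (2500/well) in complete medium were preincubated 5 hr at 37 C, then exposed to compounds for 24 hr at 37 C. Cellular ATP was read by CellTiter-Glo luminescence; AC50 from Hill-equation fits of concentration-response data.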

[21] = Cell Viability - LYMP1-002 - Assay at 24 hr (AID 993); also: % is scaled to controls: 0 for no effect and ±100 for the full control effect
Method in brief: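 Human lymphoblastoid LYMP1-002 cells, 2500/well in complete medium, were treated with compounds for 24 h at 37 C; intracellular ATP was read by CellTiter-Glo luminescence. AC50 values came from Hill-equation fits of qHTS concentration-response data.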

[22] = Cell Viability - LYMP1-002 - Assay at 40 hr (AID 994)
Method in brief: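 Human lymphoblastoid cells, 2500/well in complete medium, were preincubated 5 hr at 37 C, then exposed to compounds for 40 hr at 37 C. Intracellular ATP was read by CellTiter-Glo luminescence after 30 min at room temperature; AC50 from Hill-equation fits.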

[23] = target: Glucocorticoid receptor (Homo sapiens) (UniProt P04150); assay: qHTS assay for small molecule agonists of glucocorticoid receptor signaling (AID 588532; active = well fitted curve in the direction sought with a large enough effect in the signal ratio, with a control signal flat; the % refers to the signal ratio;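 also: 100% = dexamethasone at 0.1 µM and 0% = DMSO only wells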); conditions: HeLa MMTV-bla, beta-lactamase ratio, agonist, 18 h; stronger effect = higher value; percent of dexamethasone control, DMSO zero
Method in brief: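 Titration series, up to 92 uM, applied to GRE-bla HeLa cells for 18 h at 37 C. Detection by CCF4 FRET substrate after 2 h at RT.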

[24] = qHTS assay for small molecule antagonists of retinoid X receptor alpha signaling (AID 588546; active = well fitted inhibition curve with a large enough effect in the signal ratio, with a control signal flat, not every such curve was filed as active; the % refers to the signal ratio;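 also: cells stimulated with 9-cis-retinoic acid as agonist; % is scaled to controls: 0 for no effect and ±100 for the full control effect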); conditions: HEK293T RXRa-UAS-bla, beta-lactamase ratio, antagonist mode; measured here: W530 green channel, cytotoxicity proxy
Method in brief: (§1)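 Beta-lactamase reporter inhibition, read as CCF4 fluorescence ratio (ex 405, em 460/530 nm) after 2 h at RT. HEK293T UAS-bla cells, 2500/well, were stimulated with 9-cis-RA at 500 or 100 nM final alongside test compound for 18 h at 37 C.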

[25] = target: Retinoic acid receptor RXR-alpha (Homo sapiens) (UniProt P19793); assay: as above; conditions: HEK293T RXRa-UAS-bla, beta-lactamase ratio, antagonist mode
Method in brief: as §1

[26] = qHTS assay for small molecule disruptors of the mitochondrial membrane potential - 1 hr assay (AID 651754; calls by dose curve; also: % is scaled to controls: 0 for no effect and ±100 for the full control effect; nearly all actives have a fitted effect of over 35% in size)
Method in brief: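 HepG2 cells, attached overnight at 37C, were exposed to compound or DMSO vehicle for 1 hr at 37C, 5% CO2, then stained with Mito-MPS dye for 30 min. Red aggregate versus green monomer fluorescence reports membrane potential.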

[27] = qHTS assay for small molecule disruptors of the mitochondrial membrane potential - 5 hr assay (AID 651755; calls by dose curve; also: % is scaled to controls: 0 for no effect and ±100 for the full control effect; nearly all actives have a fitted effect of over 40% in size)
Method in brief: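 HepG2 cells, attached overnight at 37C, were exposed to compound or DMSO for 5 hr at 37C, 5% CO2. Mito-MPS dye was then added for 30 min, and fluorescence read at 490/535 nm (monomers) and 540/590 nm (aggregates).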

[28] = target: Tumor necrosis factor (Homo sapiens) (UniProt P01375); assay: qHTS assay to identify small molecules that stimulate Tumor Necrosis Factor-alpha (TNF-alpha) secretion (AID 651757; active = well fitted curve in the direction sought with a large enough effect in the signal ratio; the % refers to the signal ratio; also: 0% is about no effect)
Method in brief: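 THP-1 cells were exposed to compounds for 17 hrs at 37 C, after which secreted TNF-alpha was measured by homogeneous HTRF (TR-FRET) using cryptate- and XL665-labeled anti-TNF-alpha antibodies, read after 3 hr at room temperature.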

[29] = target: Peroxisome proliferator-activated receptor alpha (Homo sapiens) (UniProt Q07869); assay: qHTS assay for small molecule agonists of the peroxisome proliferator-activated receptor alpha (PPARalpha) signaling pathway (AID 651778); conditions: PathHunter PPARalpha complementation, chemiluminescence, 6 h; max response: stronger effect = higher value; also: % of control where 0% means no effect
Method in brief: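 Cells plated at 2,000/well and held overnight at 37 C, 5% CO2, then compound added by pin tool for 6 hr; after PathHunter detection reagent and 60 min at room temperature, chemiluminescence from enzyme complementation was read.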

[30] = qHTS assay for small molecule antagonists of the retinoid-related orphan receptor gamma (ROR-gamma) signaling pathway - cell viability counter screen (AID 720652; active = well fitted curve in the direction sought with a large enough effect in the repeat runs; an effect the other way counts as inactive or inconclusive;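 also: CHO reporter cells with doxycycline-induced ROR-gamma expression; series mostly up to about 92 µM; compound exposure lasted 16 hr before ATP read; % is scaled to controls: 0 for no effect and ±100 for the full control effect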)
Method in brief: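 Counter screen in CHO cells carrying TET-inducible ROR-gamma and an ROR response element-luciferase reporter; cells plated 5 hr, compound pinned, doxycycline added, then 16 hr at 37 C. Viability read as intracellular ATP by CellTiter-Glo luminescence.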

[31] = qHTS assay for small molecule agonists of the antioxidant response element (ARE) signaling pathway measured by Nrf2-dependant transcriptional activity - cell viability counter screen (AID 720653; active = well fitted curve in the direction sought with a large enough effect in the repeat runs; an effect the other way counts as inactive or inconclusive; also: % is scaled to controls: 0 for no effect and ±100 for the full control effect); conditions: ARE-bla HepG2 viability, CellTiter-Glo ATP luminescence, 16 h; max response: stronger effect = lower value
Method in brief: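 ARE-bla HepG2 cells (2,000/well) rested 5 hrs at 37C/5% CO2, then exposed to compounds in DMSO for 16 hrs. Viability was read in the same wells as intracellular ATP by luminescence, 30 min at room temperature after reagent addition.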

[32] = qHTS assay for cell viability of HEK293 cells (AID 743288); conditions: ATP luminescence (CellTiter-Glo), 18 h; max response: stronger effect = lower value; also: % is scaled to controls: 0 for no effect and ±100 for the full control effect; nearly all actives have a fitted effect of over 50% in size
Method in brief: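 HEK293 parental, 2,000 cells/well; ≥5 h pre-incubation 37 C; pintool compound addition; 18 h, 37 C; CellTiter-Glo 30 min RT; luminescence read.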

[33] = qHTS assay for cell viability of the p53RE-bla HCT-116 cell line (AID 743292)
Method in brief: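 CellSensor p53RE-bla HCT-116 cells (4,000/well) pre-incubated 5 h at 37 C, then exposed to compounds in DMSO for 16 h at 37 C. Viability read as ATP content by CellTiter-Glo luminescence after 30 min at room temperature.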

[34] = target: Rap guanine nucleotide exchange factor 3 (Homo sapiens) (UniProt O95398); assay: Confirmatory qHTS for agonist of cAMP-regulated guanine nucleotide exchange factor 3 (EPAC1) (AID 1645881);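 also: EPAC1 catalysed release of BODIPY-GDP from Rap1B seen as fluorescence loss; 100% = effect of cAMP agonist control; nearly all actives have a fitted effect of over 75% in size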
[35] = target: Rap guanine nucleotide exchange factor 4 (Homo sapiens) (UniProt Q8WZA2); assay: Confirmatory qHTS for agonist of cAMP-regulated guanine nucleotide exchange factor 4 (EPAC2) (AID 1645884);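 also: nucleotide exchange releases bodipy-GDP from Rap1 and this lowers its fluorescence; % is scaled to controls: 0 for no effect and ±100 for the full control effect; nearly all actives have a fitted effect of over 65% in size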
[36] = target: Rap guanine nucleotide exchange factor 3 (Homo sapiens) (UniProt O95398); assay: Counterscreen qHTS for antagonist of cAMP-regulated guanine nucleotide exchange factor 3 (EPAC1) (AID 1645888);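 also: fluorescence loss as bound BODIPY-GDP is released from Rap1B; % of control where 0% means no effect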
Method in brief: (§2)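 Measured: fluorescence of BODIPY-GDP bound to Rap1B, which falls as exchange proceeds. Conditions include 50 uM competing GDP, 5 and 30 min reads, and a later cAMP challenge for antagonist detection.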

[37] = target: Rap guanine nucleotide exchange factor 3 (Homo sapiens) (UniProt O95398); assay: Counterscreen qHTS for agonist of cAMP-regulated guanine nucleotide exchange factor 3 (EPAC1) (AID 1645889); also: % of control where 0% means no effect; nearly all actives have a fitted effect of over 40% in size
Method in brief: as §2

[38] = target: Nuclear receptor subfamily 1 group I member 2 (Rattus norvegicus) (UniProt Q9R1A7); assay: qHTS assay for small molecule activators of the rat pregnane X receptor (rPXR) signaling pathway (AID 651751; call rule not given here; also: 0% is about no effect); conditions: rPXR reporter cells, luciferase (One-Glo), 24 h
[39] = qHTS assay for small molecule activators of the human pregnane X receptor (PXR) signaling pathway (AID 720659; call rule not given here; also: 0% is about no effect)

Sequence of Rap guanine nucleotide exchange factor 3 (Homo sapiens) (O95398 whole entry, looked up): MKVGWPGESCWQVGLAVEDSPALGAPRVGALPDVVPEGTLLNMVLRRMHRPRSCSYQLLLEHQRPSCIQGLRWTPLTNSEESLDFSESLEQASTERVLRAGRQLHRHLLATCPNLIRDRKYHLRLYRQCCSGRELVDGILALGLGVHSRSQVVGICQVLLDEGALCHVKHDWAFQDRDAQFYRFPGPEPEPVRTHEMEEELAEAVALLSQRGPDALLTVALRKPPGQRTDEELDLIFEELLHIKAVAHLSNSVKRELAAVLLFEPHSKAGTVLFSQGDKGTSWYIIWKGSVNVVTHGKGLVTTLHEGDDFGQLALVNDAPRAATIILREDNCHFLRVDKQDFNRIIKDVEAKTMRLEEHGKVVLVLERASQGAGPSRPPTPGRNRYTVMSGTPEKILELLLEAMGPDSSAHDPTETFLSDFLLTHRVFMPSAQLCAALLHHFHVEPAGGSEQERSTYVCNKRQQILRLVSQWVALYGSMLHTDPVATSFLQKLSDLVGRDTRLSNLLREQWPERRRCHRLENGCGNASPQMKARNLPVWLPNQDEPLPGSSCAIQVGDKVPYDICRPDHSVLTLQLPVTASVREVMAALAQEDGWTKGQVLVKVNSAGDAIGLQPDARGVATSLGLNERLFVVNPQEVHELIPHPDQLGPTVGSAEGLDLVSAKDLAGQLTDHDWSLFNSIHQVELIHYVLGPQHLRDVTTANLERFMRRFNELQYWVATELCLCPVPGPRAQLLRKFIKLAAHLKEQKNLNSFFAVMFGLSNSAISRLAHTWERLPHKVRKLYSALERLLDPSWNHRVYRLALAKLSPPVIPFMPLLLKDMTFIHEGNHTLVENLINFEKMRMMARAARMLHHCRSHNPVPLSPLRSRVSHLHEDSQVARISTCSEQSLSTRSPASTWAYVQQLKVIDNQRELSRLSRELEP
Sequence of Glucocorticoid receptor (Homo sapiens) (P04150 whole entry, looked up): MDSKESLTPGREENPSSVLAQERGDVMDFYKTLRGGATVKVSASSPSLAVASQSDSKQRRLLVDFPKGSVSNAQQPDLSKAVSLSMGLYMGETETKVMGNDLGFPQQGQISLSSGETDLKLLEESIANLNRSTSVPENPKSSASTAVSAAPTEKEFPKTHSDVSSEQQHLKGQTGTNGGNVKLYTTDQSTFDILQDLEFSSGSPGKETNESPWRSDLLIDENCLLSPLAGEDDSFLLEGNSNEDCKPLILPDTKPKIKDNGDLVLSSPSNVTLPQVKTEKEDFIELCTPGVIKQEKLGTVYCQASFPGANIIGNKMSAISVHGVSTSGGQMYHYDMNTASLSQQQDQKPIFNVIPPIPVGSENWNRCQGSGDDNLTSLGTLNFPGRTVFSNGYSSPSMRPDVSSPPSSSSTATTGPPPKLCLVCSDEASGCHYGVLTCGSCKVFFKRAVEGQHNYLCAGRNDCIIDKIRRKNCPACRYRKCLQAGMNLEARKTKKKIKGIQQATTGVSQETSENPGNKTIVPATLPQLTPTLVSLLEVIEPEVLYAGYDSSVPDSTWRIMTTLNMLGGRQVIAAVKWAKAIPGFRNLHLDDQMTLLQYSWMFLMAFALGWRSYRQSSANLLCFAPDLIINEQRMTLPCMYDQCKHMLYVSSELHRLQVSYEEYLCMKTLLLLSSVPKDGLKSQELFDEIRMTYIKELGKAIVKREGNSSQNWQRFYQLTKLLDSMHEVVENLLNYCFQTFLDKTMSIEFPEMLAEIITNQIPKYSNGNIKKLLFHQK
Sequence of Peroxisome proliferator-activated receptor alpha (Homo sapiens) (Q07869 whole entry, looked up): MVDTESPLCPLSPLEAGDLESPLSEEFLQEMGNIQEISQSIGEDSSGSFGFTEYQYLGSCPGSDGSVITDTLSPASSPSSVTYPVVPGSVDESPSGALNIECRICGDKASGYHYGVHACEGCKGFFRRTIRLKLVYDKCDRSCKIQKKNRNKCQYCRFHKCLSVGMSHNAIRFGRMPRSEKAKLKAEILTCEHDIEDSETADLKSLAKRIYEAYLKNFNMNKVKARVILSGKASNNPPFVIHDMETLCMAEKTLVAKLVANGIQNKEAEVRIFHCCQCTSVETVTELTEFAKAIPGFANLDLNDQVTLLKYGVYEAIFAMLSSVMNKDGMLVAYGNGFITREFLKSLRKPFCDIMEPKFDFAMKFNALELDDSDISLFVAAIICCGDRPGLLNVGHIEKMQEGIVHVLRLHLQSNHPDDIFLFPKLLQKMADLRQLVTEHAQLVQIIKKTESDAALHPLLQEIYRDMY
Sequence of Nuclear receptor subfamily 1 group I member 2 (Rattus norvegicus) (Q9R1A7 whole entry, looked up): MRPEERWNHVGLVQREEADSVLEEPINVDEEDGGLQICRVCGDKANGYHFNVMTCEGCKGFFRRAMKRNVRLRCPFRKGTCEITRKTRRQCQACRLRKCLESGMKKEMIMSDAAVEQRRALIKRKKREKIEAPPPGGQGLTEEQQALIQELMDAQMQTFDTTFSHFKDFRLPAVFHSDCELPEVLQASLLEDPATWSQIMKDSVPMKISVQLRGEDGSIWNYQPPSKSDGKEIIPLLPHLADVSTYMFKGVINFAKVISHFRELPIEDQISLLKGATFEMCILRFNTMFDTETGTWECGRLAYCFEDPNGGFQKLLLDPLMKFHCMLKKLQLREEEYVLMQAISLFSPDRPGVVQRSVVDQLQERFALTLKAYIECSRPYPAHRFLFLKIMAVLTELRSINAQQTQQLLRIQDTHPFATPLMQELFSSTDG
Sequence of Retinoic acid receptor RXR-alpha (Homo sapiens) (P19793 whole entry, looked up): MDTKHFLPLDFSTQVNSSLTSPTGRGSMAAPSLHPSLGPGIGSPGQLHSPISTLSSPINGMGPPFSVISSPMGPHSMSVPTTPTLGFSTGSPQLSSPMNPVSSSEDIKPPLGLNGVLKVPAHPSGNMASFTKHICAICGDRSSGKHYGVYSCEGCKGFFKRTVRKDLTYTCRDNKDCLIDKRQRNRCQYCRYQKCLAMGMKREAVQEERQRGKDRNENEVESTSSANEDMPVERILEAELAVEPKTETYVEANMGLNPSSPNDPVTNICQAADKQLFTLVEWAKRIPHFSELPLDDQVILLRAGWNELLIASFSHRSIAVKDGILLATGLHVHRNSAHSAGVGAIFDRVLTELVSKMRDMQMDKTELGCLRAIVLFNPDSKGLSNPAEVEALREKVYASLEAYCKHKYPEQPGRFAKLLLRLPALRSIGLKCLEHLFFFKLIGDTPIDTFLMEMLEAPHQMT
Sequence of Rap guanine nucleotide exchange factor 4 (Homo sapiens) (Q8WZA2 whole entry, looked up): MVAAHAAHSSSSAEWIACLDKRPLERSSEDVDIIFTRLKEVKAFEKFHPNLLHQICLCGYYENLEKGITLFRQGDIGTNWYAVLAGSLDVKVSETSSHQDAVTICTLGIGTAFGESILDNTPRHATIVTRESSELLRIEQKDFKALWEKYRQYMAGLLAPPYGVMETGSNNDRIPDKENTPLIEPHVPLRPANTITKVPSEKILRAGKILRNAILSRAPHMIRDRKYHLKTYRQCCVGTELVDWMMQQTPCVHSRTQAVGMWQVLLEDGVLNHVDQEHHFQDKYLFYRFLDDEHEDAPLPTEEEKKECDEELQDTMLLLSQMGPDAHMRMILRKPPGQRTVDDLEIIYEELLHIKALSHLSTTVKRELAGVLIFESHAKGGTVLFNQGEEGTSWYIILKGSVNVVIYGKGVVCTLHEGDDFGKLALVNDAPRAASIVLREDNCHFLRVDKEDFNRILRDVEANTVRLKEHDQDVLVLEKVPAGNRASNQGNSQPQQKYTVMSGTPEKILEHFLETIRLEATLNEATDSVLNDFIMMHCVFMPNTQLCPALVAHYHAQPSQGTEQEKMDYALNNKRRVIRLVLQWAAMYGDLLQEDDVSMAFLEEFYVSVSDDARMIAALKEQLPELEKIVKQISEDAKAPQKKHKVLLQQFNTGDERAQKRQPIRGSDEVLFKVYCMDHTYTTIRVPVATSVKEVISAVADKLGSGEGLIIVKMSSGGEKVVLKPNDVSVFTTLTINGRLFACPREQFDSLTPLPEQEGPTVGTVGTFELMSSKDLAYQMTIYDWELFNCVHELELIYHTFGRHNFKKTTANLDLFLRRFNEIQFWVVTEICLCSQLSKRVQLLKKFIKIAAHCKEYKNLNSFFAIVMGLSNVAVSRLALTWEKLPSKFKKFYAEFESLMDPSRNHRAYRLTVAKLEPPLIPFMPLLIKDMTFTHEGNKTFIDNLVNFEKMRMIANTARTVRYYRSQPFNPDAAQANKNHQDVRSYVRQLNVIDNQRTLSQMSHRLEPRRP
Sequence of Tumor necrosis factor (Homo sapiens) (P01375 whole entry, looked up): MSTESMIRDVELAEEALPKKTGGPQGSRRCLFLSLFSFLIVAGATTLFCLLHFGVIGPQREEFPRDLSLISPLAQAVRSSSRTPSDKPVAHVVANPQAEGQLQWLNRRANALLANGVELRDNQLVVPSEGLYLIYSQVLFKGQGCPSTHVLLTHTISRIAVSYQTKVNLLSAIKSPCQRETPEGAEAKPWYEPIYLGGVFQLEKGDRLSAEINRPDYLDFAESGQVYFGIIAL

C[C@H](CCC(=O)O)[C@H]1CC[C@H]2[C@@H]3CC[C@@H]4C[C@H](O)CC[C@]4(C)[C@H]3CC[C@]12C
21.6% and 12.2%: max response [24]
active: Potency [33] 31.6 µM and 35.5 µM
inactive: Potency [1] | Potency [2] | Potency [3] | Potency [4] | Potency [5] | Potency [6] | Potency [7] | Potency [8] | Potency [9] | Potency [10] | Potency [11] | Potency [12] | Potency [13] | Potency [14] | Potency [15] | Potency [16] | Potency [17] | Potency [18] | Potency [19] | Potency [20] | Potency [21] | Potency [22] | activation [23] -9.27% and -13.3% | max response [25] -5.6% and -21.5% | Potency [26] | Potency [27] | outcome [28] | max response [29] 2.21% and -0.262% | Potency [30] | max response [31] 1.28% and 4.08% | max response [32] -8.43% and -9.1% | Potency [34] | Potency [35] | Potency [36] | Potency [37] | max response [38] 6.51% and -5.67% | outcome [39]
